Assay outcomes (PubChem)
CtBP-E1A blk = qHTS Assay for Inhibitors of the CtBP/E1A Interaction; CtBP / adenovirus E1A interaction (AlphaScreen); AlphaScreen GST-E1A/His-CtBP binding, 1536-well; hits give low values; activity change, % (concentration not given with the values); actives 0.49% (n = 340,000); in the data active means activity change below about -65%; inconclusive means mostly about -30% to -63%
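Homogeneous bead-based format: GST-tagged E1A captured on glutathione donor beads, His-tagged CtBP on nickel acceptor beads; compounds precede bead addition by 2 h at 37 °C.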
Gal4-VP16 FLuc = VP16 counterscreen qHTS for inhibitors of ROR gamma transcriptional activity. Drosophila S2 Gal4-VP16 UAS-luciferase, luminescence, 20 h. Potency, µM (titrated, usually from 53.6 µM), without a hit: top-dose activity, negative = inhibition, most hits filed as inhibitors. actives 3.5% (n = 310,000);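 further: Gal4-VP16 expression switched on by copper sulfate through the metallothionein promoter; potency means the concentration at half of the fitted maximal effect; nearly all actives have a fitted effect of over 50% in size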
PKM2 act = qHTS Assay for Activators of Human Muscle isoform 2 Pyruvate Kinase. Pyruvate kinase PKM (Homo sapiens), P14618. purified PKM2, Kinase-Glo ATP luminescence, activation; response scale: 0% is enzyme alone, no compound. Potency, µM (doses to about 57.5 µM), for the others: at the highest dose activation, most hits filed as activators. actives 0.34% (n = 260,000). AID 1631, 2009; further: potency means the concentration at half of the fitted maximal effect; nearly all actives have a fitted effect of over 55% in size
Target sequence (P14618 whole entry, looked up, canonical isoform): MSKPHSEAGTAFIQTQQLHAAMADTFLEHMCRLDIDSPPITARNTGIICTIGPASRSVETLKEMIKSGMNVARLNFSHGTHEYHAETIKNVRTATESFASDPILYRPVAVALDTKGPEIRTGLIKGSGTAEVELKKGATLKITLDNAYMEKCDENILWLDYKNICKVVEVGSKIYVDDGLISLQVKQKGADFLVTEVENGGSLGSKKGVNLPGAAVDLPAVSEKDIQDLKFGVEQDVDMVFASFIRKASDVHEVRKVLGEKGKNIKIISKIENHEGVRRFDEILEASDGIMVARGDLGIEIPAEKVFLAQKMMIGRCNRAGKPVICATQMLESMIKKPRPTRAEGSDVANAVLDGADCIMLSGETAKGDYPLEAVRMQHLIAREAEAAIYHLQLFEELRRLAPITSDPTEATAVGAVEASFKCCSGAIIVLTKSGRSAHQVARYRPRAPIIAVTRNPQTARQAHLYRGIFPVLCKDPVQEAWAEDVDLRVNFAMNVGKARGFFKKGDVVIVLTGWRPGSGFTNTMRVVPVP
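Purified hPK-M2 (>95%) run at intermediate activity with 0.1 mM ADP and 0.5 mM PEP in 50 mM imidazole pH 7.2, KCl, MgCl2; 1 h room temperature. ATP formed read by Kinase-Glo luminescence; normalized to uninhibited and no-enzyme controls.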
Six1-Eya2 blk = qHTS Assay for Inhibitors of the Six1/Eya2 Interaction; Homeobox protein SIX1 (Homo sapiens) + Protein phosphatase EYA2 (Homo sapiens), …; AlphaScreen GST-Six1/His-Eya2 binding, biochemical; hits give low values; activity change, % (no concentration beside the values); actives 0.56% (n = 360,000); in the data active means activity change below about -65%; inconclusive means mostly about -30% to -63%
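AlphaScreen luminescence read after one hour at 37 °C in darkness. Pin-transferred compounds met GST-Six1 and His-Eya2 protein (5X stock 250 nM/500 nM) plus glutathione donor and Ni-chelate acceptor beads (5X, 50 ug/mL).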
RORg inh = qHTS for inhibitors of ROR gamma transcriptional activity; Nuclear receptor ROR-gamma (Mus musculus), P51450; Drosophila S2 Gal4-RORgamma UAS-luciferase reporter, 20 h; Potency, µM (top dose mostly 53.6 µM), without a hit: at the highest dose activity change, negative = inhibition, actives largely listed as inhibitors; actives 5.4% (n = 310,000); AID 2551, 2010; further: potency means the concentration at half of the fitted maximal effect; nearly all actives have a fitted effect of over 60% in size
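Stably transfected Drosophila Schneider cells are the test system, with ROR gamma fused to Gal4 and luciferase under UAS control; luminescence is read after 20 hr of 700 uM copper sulfate induction at ambient temperature.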
An asterisk follows results filed as active; ? = inconclusive; nt = no result shown; [ ] = remark or other dose. An excerpt weighted towards active compounds, which were near 5.6% of everything screened. Unless noted, the call rests on the fitted dose curve; in most records, active means well fitted curve in the direction sought with a large enough effect; inconclusive means small, poorly fitted or top-dose-only effect, or another doubt; inactive means no such curve, though single readings can be large; an effect the other way counts as inactive or inconclusive. On the % scale 0 is the no-effect control and ±100 the full control effect.

SMILES	CtBP-E1A blk	Gal4-VP16 FLuc	PKM2 act	Six1-Eya2 blk	RORg inh
COc1cc2nc(N3CCN(C(=O)[C@@H]4COc5ccccc5O4)CC3)nc(N)c2cc1OC	nt	-8%[17 µM]	nt	nt	5%[16.9 µM]
COCc1nnc(NC(=O)c2ccc(S(=O)(=O)N3CCOCC3)cc2)o1	-18	20µM*	0%	?	11µM*
CC12CCC=CC1C(c1ccoc1)N(Cc1ccccc1)C2=O (stereo not drawn)	nt	16%	nt	nt	16%
COc1cc(CN2CCc3ccccc3C2)cc([N+](=O)[O-])c1O	nt	-5%	14%	3	-9%
Cc1ccc(NC(=O)C(NS(=O)(=O)c2cccc3nsnc23)C(C)C)nc1 (stereo not drawn)	0	-11%	-6%	-7	21%
O=C(NC(=S)N1CCN(Cc2ccccc2)CC1)c1cccnc1	4	2.5µM*	-2%	0	0.89µM*
O=C(c1ccc(Cl)cc1)n1c(NCc2ccccc2)n[nH]c1=S	7	-12%	-1%	-4	-11%
Cc1nc2c(ccc3nc(NC(=O)c4ccc5c(c4)OCCO5)sc32)s1	12	0.089µM*	4%	4	0.2µM*
Cc1ccc(N2C(S)=C(C#N)C(=O)NC2c2ccco2)cc1 (stereo not drawn)	-6	-10%	-5%	-2	16µM*
COCCNc1c(-c2cc3ccc(C)c(C)c3[nH]c2=O)nc2ccccn12	-2	-21%	-4%	-1	?
Cn1ccc2c(-c3ccc(C(=O)O)cc3)cc3c(c21)C1CCC3C1 (stereo not drawn)	2	nt	nt	-8	nt
Cn1nc(-c2ccc(Cl)cc2)cc1NC(=O)CSCC(=O)O	-5	0%	-3%	4	2%
CCC1(C)Cc2ccccc2C(=S)N1 (stereo not drawn)	-24	?	2%	-6	8.9µM*
O=C(/C=C/c1ccc(O)cc1)c1ccccc1	3	-18%	-35%	0	?
Clc1ccccc1COc1ccccc1-c1nnco1	0	?	-2%	1	11µM*
CS(=O)(=O)c1ccc(C(=O)OCC(=O)N(CCc2ccccc2)Cc2ccccc2)cc1	3	nt	nt	-3	nt
CN1CCN(C(=S)NC(=O)c2ccc(S(=O)(=O)N3CCOCC3)cc2)CC1	nt	?	1%	-7	10µM*
COc1c(C(=O)NCCSC(C)(C)C)ccc2ccccc12	10	0%	-1%	-15	2.2µM*
Cc1nn(-c2ccccc2)c(C)c1/C=N/n1c(-c2ccc(C(C)(C)C)cc2)n[nH]c1=S	-1	-11%	-1%	-2	2.2µM*
CC(=O)Nc1ccccc1OCc1nnc(-c2ccccc2Cl)o1	-1	0%	-1%[11.5 µM]	0	-8%
CCOC(=O)c1ccc(NC(=O)c2nc[nH]c2C(=O)N(CC)CC)cc1	nt	?	-2%	6	11µM*
COc1ccc(-c2cc3nc4n(c(=O)c3s2)CCCCC4)cc1	5	-18%	-6%	11	-11%
CC(C)=C1CCC(C)CC1=O (stereo not drawn)	nt	2%	nt	nt	7%
CCOC(=O)Cc1ccc(NC(=O)c2ccc(C(C)(C)C)cc2)cc1	13	?	0%	6	0.2µM*
CCNC(=O)COc1ccc(CC)cc1	-9	8%	5%	4	19%
COc1ccc(OC)c(C=NNC(=O)c2ccccc2NS(=O)(=O)c2cccs2)c1	2	nt	nt	-2	nt
Oc1c(C=Nc2cccc3cccnc23)sc2ccccc12	nt	1.4µM*	2%	nt	1.8µM*
